Sampled rows, rich in hits. Any-hit rate of the full collection: about 21%.
NS1 function inh: inhibitors of influenza NS1 protein function | actives 0.4% (n = 270,000) | Potency, µM (highest dose often 46.1 µM), without a hit: at the top dose activity, positive = more growth | AID 2326; calls by dose curve; further: potency means the concentration at half of the fitted maximal effect; actives are rising curves; nearly all actives have a fitted effect of over 50% in size
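A cell-based growth assay was used: compounds that relieve NS1-induced slow growth of budding yeast raise OD600. Assay medium was yeast nitrogen base with ammonium sulphate and -URA supplement, pH 6.0, with 2% galactose.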
Shiga toxin inh: inhibitors of Shiga toxin in Vero cells; Vero cells, Shiga toxin protein synthesis inhibition reporter; inhibition, % at 38.7 µM; actives 9.2% (n = 290,000); in the data active means inhibition mostly above about 28%, no sharp cut-off; inactive means mostly below about 43%; further: 0% is about no effect
CHX counter: counter-screen hit for Shiga toxin inhibitors, cycloheximide | cell reporter, cycloheximide protein synthesis inhibition counterscreen | actives 12% (n = 300,000) | max response, %; in the data active means max response mostly above about 13%, no sharp cut-off; inactive means mostly below about 14%; further: read at 38.3 µM for the half of the compounds with a filed dose; 0% is about no effect
Pf growth 48h: inhibits P. falciparum growth in the first generation, 48 h; P. falciparum luciferase growth in erythrocytes, 48 h; Potency, µM (highest dose often 28.7 µM), without a hit: at the top dose activity change, negative = inhibition, actives largely listed as inhibitors; actives 5.9% (n = 310,000); further: potency means the concentration at half of the fitted maximal effect; on the % scale 0 is the no-effect control and ±100 the full control effect
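Luciferase-expressing parasites in RBCs, 2% Hct / 0.1% parasitemia final; RPMI 1640 + 0.5% Albumax; 37 C, 5% CO2, one generation; luminescence read-out, lower signal = inhibition.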
Pf growth 96h: P. falciparum growth inhibition at 96 hours | P. falciparum luciferase reporter growth, 96 h | Potency, µM (titrated, usually from 28.7 µM), for the others: at the highest dose activity change, negative = inhibition, hits mostly inhibitors | actives 6.9% (n = 320,000) | AID 504834; further: potency means the concentration at half of the fitted maximal effect; on the % scale 0 is the no-effect control and ±100 the full control effect
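Erythrocytes infected with luciferase-expressing P. falciparum were dispensed at 2% hematocrit and 0.05% parasitemia (final), then incubated with compounds 96 hours at 37 C in 5% CO2. Luminescence after detection reagent addition reported growth.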
The depositor's hits bear a star; i = inactive; ? = inconclusive; · = no result shown; [ ] = another dose, or the depositor's remark. Unless noted, the call rests on the fitted dose curve; in most records, active means well fitted inhibition curve with a large enough effect; inconclusive means small, poorly fitted or top-dose-only effect, or another doubt; inactive means no such curve, though single readings can be large or run the other way.

SMILES	NS1 function inh	Shiga toxin inh	CHX counter	Pf growth 48h	Pf growth 96h
CCN1CCN(c2ccc(S(=O)(=O)N3CCCCC3)cc2NC(=O)Cc2ccc(Cl)c(Cl)c2)CC1	·	·	·	10.4µM*	10.4µM*
O=C(C#Cc1ccccc1)Nc1ccccc1F	-39.3%	58.9	34.0*	-12.7%	9.28µM*
CCNC(=O)NC(=O)C(C)OC(=O)C(C)(C)Oc1ccc(Cl)cc1 (stereo unspecified)	·	-4.6	-1.3	0.9%	24.1%
COC(=O)c1sccc1NC(=O)Nc1ccccc1C	-18.3%	-19.1	5.9	12.4%	34.6%
COc1ccc(/C=N/N2CCOCC2)cc1O	22.9%	48.0*	28.2*	32.5%	30.5%
COc1ccc(CN(C)CC(=O)NC(=O)Nc2ccccc2F)cc1	·	·	·	6.7%	24.7%
COc1ccc(S(=O)(=O)N2CCCCCC2)cc1Br	-8.3%	-1.0	0.6	-12.6%	-15.8%
CCOC(=O)c1cnc(-c2ccccc2)nc1Oc1ccccc1	-103.9%	-5.9	-1.9	17.9%	-24.7%
COc1cccc(CNC(=O)c2csc3c2CCCC3)c1	-47.1%	15.6	-1.7	-5.5%	-1.3%
O=C(O)c1nn(-c2cccc(C(F)(F)F)c2)ccc1=O	-0.8%	-7.5	-8.5	·	19.3%
COc1ccc(-c2noc(-c3ccc(Br)o3)n2)cc1	1.9%	69.4*	29.9*	81.6%	i
CCOC(=O)c1cnc(-c2ccccc2)nc1Oc1ccc(OC)cc1	-3.1%	-9.4	8.1	8.28µM*	5.22µM*
N/C(=N\OC(=O)COc1ccc(Cl)cc1Br)c1cccnc1	·	112.7*	31.0*	322.3%	?
O=C(NCc1ccccn1)C(=O)Nc1cc2c3c(c1)CC(=O)N3CCC2	·	·	·	?	-10.7%
CN(CCc1cnn(C)c1)Cc1cn(C)nc1-c1ccc2c(c1)OCCO2	-0.6%	3.4	6.4	23.5%	0.0%
CCCCn1c(N)c(N(CCOC)C(=O)c2ccc(-c3ccccc3)cc2)c(=O)[nH]c1=O	·	·	·	?	2.5%
COc1ccccc1S(=O)Cc1ccc(C(=O)NCc2ccccc2Cl)o1 (stereo unspecified)	-1.0%	-6.0	-2.8	·	-11.4%
O=C(NCc1ccccc1)c1sc(=S)n2c1[nH]c(=O)c1ccccc12	-36.9%	-11.6	-2.3	7.3%	13.1µM*
N#Cc1nc(-c2ccccc2Cl)oc1NCC1CCCO1 (stereo unspecified)	-12.2%	90.6*	16.3	·	-13.4%
O=C(Nc1nccs1)c1csc2c1CCCC2	-31.3%	88.2*	36.1*	61.3%	?
O=C(CCSc1nnc(-c2ccco2)o1)N1CCOCC1	·	51.5	17.1	10.2%	97.3%
O=C(COc1coc(CN2CCN(c3ccccc3)CC2)cc1=O)Nc1ccc(F)cc1	·	·	·	?	-0.3%
Nc1ccc(-c2cc(-c3ccc(N)cc3)nc(-c3ccccc3)n2)cc1	20.3%	-3.8	4.6	14.2%	43.0%
N#C/C(=C\C1=C(N2CCOCC2)C(=C\c2ccc(Cl)cc2)/CC1)C(=O)Nc1ccccc1F	6.9%	-5.6	-2.9	-21.6%	?
Cn1c(CNC(=O)OC(C)(C)C)nnc1SCc1c(Cl)cccc1Cl	6.5%	12.4	4.9	?	-24.2%
SMILES	NS1 function inh	Shiga toxin inh	CHX counter	Pf growth 48h	Pf growth 96h
O=C(Cn1c(=O)oc2cc(S(=O)(=O)N3CCCCCC3)ccc21)NC1CCCCCCC1	-59.5%	-7.7	-5.7	·	11.7µM*
CCn1c(O)c(/C=N/NC(=O)c2ccccc2)c(=O)[nH]c1=S	-5.1%	44.2*	31.4*	?	58.2%
Cn1c(Cc2cccs2)nnc1SCC(=O)Nc1ccccc1F	·	·	·	?	1.0%
O=C(O)Cc1csc(-c2ccc(Cl)cc2)n1	·	·	·	1.0%	-0.4%
C[C@@H]1CN(Cc2cn(C)nc2-c2cccc(Cl)c2)C[C@H](C)O1	9.8%	-4.0	-2.3	1.9%	-13.6%
Cc1cc(OCC(=O)O/N=C(\N)c2ccccc2)cc(C)c1Cl	9.4%	9.1	4.6	?	51.5%
O=C(Nc1cccc(Cl)c1)Nc1ccc2nccnc2c1	-0.2%	54.8*	31.2*	-7.3%	?
COc1ccc(C(=O)NCc2nnc(SCC(=O)NCCc3ccccc3)o2)cc1	19.1%	0.1	1.1	27.5%	?
COc1ccc(Cc2noc(-c3ccc(C)cc3)n2)cc1	?	72.4*	28.7*	72.9%	6.8%
CCN(CC)C(=O)Cn1c(=O)n(C)c2ccccc21	1.6%	-15.4	-1.2	·	-0.5%
Oc1ccc(-c2cc(-c3ccc(O)cc3)nc(-c3ccccc3)n2)cc1	8.6%	-8.5	-4.4	3.6%[0.00184 µM]	5.86µM*
CCOC(=O)CC(NC(=O)Cn1nnc(-c2ccccc2F)n1)c1ccccc1Cl (stereo unspecified)	·	-9.8	3.6	1.3%	?
COc1cc2cc(CN(C(=O)NC3CCCCC3)C3CCCC3)c(=O)[nH]c2cc1OC	-21.3%	-13.4	1.8	11.7µM*	?
COC(=O)c1c(CSc2ccc(Cl)cc2)noc1C(=O)NCc1ccco1	-3.8%	11.9	-0.7	6.0%	-1.3%
CCCCOC(=O)c1ccc(NC(=O)c2cc(Cl)c(Cl)cc2C(=O)O)cc1	4.3%	65.6*	32.0*	1.2%	52.5%[5.75 µM]
CCC(=O)Nc1ccc2c(c1)N(C(C)=O)c1ccccc1CC2	3.4%	-2.8	-1.5	0.0%	?
Cc1ccc(S(=O)(=O)Oc2ccc(/C=C(/NC(=O)c3ccccc3)C(=O)NC(C)C(=O)O)cc2)cc1 (stereo unspecified)	-2.0%	-3.3	-1.1	4.0%	?
Oc1c(C=NCc2ccc(F)cc2)[nH]c2ccc(Br)c(Cl)c12	-61.8%	-7.3	-2.4	2.62µM*	·
COc1ccc(CC(=O)Nc2ccc(S(=O)(=O)Nc3nccs3)cc2)cc1	14.5%	-8.8	-4.1	1.6%	21.0%
Cc1ccc(C(=O)OCC(=O)NNC(=O)c2ccccc2)c(O)c1	-3.7%	23.6	-1.9	0.0%	34.2%
CC(C)(C)c1ccc(C2CC2C(=O)N/N=C\c2ccc[nH]2)cc1 (stereo unspecified)	-1.6%	48.1	11.9*	?	12.9%
CN(C)CCNC(=O)c1c(CSc2ccccc2)noc1C(=O)NCc1ccccc1	1.4%	-3.3	-4.9	?	9.28µM*
